Experimental findings from PubChem BioAssay AID624094 (National Center for Advancing Translational Sciences (NCATS), 2012) are described below.

Records with an inconclusive call do not appear. The source made the active and inactive calls. Calls follow the shape of the dose curve; as a rule, active = well fitted inhibition curve with a large enough effect; inconclusive = small, poorly fitted or top-dose-only effect; inactive = flat fitted curve, though single readings scatter.

In this test the target is Dual specificity protein kinase CLK4 (Homo sapiens) (UniProt Q9HAZ1). Description: Confirmation Assay for Inhibitors of Clk4 (Kinase-Glo Assay): KU probe. Particulars: recombinant Clk4, Kinase-Glo ATP luminescence. How it is done:
NIH Molecular Libraries Probe Production Centers Network [MLPCN] NIH Chemical Genomics Center [NCGC] MLPCN Grant: 1R03MH084827-01 Assay Submitter (PI): Tom Misteli NCGC Assay Overview: Clk4 (Invitrogen, cat# PV3839) was assayed using ATP and the RS repeat peptide (AnaSpec cat # 61722) as substrates. Following the Clk4 reaction, the remaining ATP levels were detected using Promega Kinase-Glo technology wherein the remaining ATP from the kinase reaction is detected using Ultra-Glo luciferase and D-luciferin which generates a bioluminescence signal from the ATP.
NCGC Assay Protocol Summary: Two uL/well of substrate-buffer solution (100 uM RS peptide, 1 uM ATP, 25 mM Tris pH7.5, 10 mM MgCl2, 0.5 mM EGTA, 2.5 mM DTT, 0.01% Triton X-100 final concentration) was dispensed into 1536-well, assay plates (Greiner, solid white medium-binding plates) with Aurora Discovery BioRAPTR Flying Reagent Dispenser (FRD; Beckton-Dickenson). Using a Kalypsys pin tool equipped with a 1536-pin tool, 23 nL of compound solution was transferred to the assay plate. […] Luminescence was detected with the ViewLux plate reader (Perkin Elmer, Waltham, MA) after 5 min incubation using a 5 second exposure time and 2x binning.
(In general: In Kinase-Glo more light means more ATP remaining.)

Sequence of Dual specificity protein kinase CLK4 (Homo sapiens) (Q9HAZ1 whole entry, looked up): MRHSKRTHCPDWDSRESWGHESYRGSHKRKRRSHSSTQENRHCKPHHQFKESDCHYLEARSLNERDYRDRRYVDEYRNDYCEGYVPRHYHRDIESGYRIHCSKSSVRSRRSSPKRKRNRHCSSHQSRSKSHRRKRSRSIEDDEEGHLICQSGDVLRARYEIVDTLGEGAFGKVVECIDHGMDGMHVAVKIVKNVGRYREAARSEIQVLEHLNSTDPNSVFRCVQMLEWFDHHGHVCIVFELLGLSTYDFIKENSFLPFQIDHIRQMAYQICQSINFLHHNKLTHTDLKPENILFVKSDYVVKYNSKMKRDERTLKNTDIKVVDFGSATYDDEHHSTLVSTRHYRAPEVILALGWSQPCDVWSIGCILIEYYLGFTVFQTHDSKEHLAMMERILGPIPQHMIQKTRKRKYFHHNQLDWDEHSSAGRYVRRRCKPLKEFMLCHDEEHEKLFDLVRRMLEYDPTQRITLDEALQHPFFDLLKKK

Regarding `Clc1ccc(CNc2ccnc(-c3ccc4c(c3)OCO4)n2)cn1`, the Potency was 29.2 µM (active). As for `Cc1cc(CNc2ccnc(-c3ccc4c(c3)OCO4)n2)cnc1F`, the Potency is 9.23 µM (active).
